Over roughly 33,000 sequences, “e-score” has its median near -0.053; the highest 2% begin near 0.38. This is one part of a sample in which the highest values are shown more often than they occur.
biological target: T1, SIX1 homeodomain (reference allele) (human, UniProt Q15475 108-198); assay: universal protein binding microarray; Universal all-10-mer PBM (8x60K, AMADID 030236), 300 nM GST-tagged protein, Alexa Fluor 488 anti-GST; buffer, salt, pH and temperature not stated (as in Berger); high values mean tight binding; conditions: protein: ivt; tags: N-terminal GST; dsDNA, one strand shown
T1 sequence: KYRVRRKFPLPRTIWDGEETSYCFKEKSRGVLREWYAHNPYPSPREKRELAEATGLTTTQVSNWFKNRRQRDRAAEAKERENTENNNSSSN
Summary of the method: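 GST-tagged homeodomains were made by in vitro transcription/translation and quantified by anti-GST western blot against a recombinant GST standard curve. They were applied in duplicate at 300 nM final concentration to universal 'all 10-mer' protein binding microarrays (8×60K format). Binding was quantified as 8-mer E-scores with the Universal PBM Analysis Suite.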

Sequence	binding signal
GGTGTCAA	0.45408 ± 0.000177 E-score
AGGATCAT	0.38 ± 0.0194 E-score
CATATATG	0.23 ± 0.0477 E-score
ACAGATAG	0.208 ± 0.0152 E-score
GATCCGGA	0.405 ± 0.0443 E-score
AATACACC	0.336 ± 0.00415 E-score
ATACCAAG	0.285 ± 0.0262 E-score
AATATACC	0.32 ± 0.0474 E-score
ATCGCCTA	0.232 ± 0.0537 E-score
ATGATAAT	0.168 ± 0.0146 E-score
CGTATTCA	0.265 ± 0.0108 E-score
TGATACCA	0.4811 ± 0.00363 E-score
ACAGTGAT	0.199 ± 0.0229 E-score
GGGGTAGA	0.158 ± 0.0407 E-score
AGGATAGC	0.229 ± 0.0872 E-score
ATCCATGC	0.253 ± 0.0158 E-score
CAATACCC	0.387 ± 0.00788 E-score
CCGATAGC	0.329 ± 0.00875 E-score
AGGACACC	0.366 ± 0.0116 E-score
ATCATATC	0.425 ± 0.033 E-score
CGATATAA	0.243 ± 0.0501 E-score
CACGATAC	0.438 ± 0.0144 E-score
GATATTCA	0.232 ± 0.0803 E-score
ACACGGGT	0.23 ± 0.0432 E-score
ATTAAATA	0.24 ± 0.0313 E-score

Sequence	binding signal
AGACGGCA	0.197 ± 0.0126 E-score
ATCTTGTC	0.153 ± 0.0184 E-score
TATATATA	0.344 ± 0.0349 E-score
GGAGATAC	0.41 ± 0.00953 E-score
CACTGAGA	0.188 ± 0.00306 E-score
ACAGGGAT	0.297 ± 0.0162 E-score
CCGGTATC	0.465 ± 0.014 E-score
ATCAGGAG	0.188 ± 0.0305 E-score
ATCTCGGG	0.272 ± 0.0234 E-score
CTACAGTA	0.152 ± 0.00721 E-score
AGTGGTAT	0.35 ± 0.0207 E-score
AGGGGTAT	0.451 ± 0.0124 E-score
ATCACACG	0.256 ± 0.0276 E-score
ACGGATTC	0.187 ± 0.0297 E-score
GGGCGATA	0.347 ± 0.0047 E-score
ATACGCCG	0.277 ± 0.0315 E-score
ATCATCGG	0.365 ± 0.0324 E-score
ACGGTGTA	0.255 ± 0.00781 E-score
ATCGTAGG	0.16 ± 0.0377 E-score
ACCCCCCG	0.168 ± 0.0136 E-score
ATCGTATC	0.441 ± 0.0183 E-score
CGATAACC	0.2329 ± 0.00167 E-score
ATCCTTGG	0.189 ± 0.0361 E-score
TATAGGGA	0.206 ± 0.00286 E-score
AACCTATA	0.205 ± 0.0654 E-score

Sequence	binding signal
AAATACGG	0.19 ± 0.0109 E-score
ATCTCAAC	0.233 ± 0.0413 E-score
AACACCCG	0.304 ± 0.00694 E-score
ATATCGCA	0.42 ± 0.0293 E-score
ACACGATC	0.266 ± 0.019 E-score
AGATCCAT	0.254 ± 0.00332 E-score
GAACAATA	0.2 ± 0.0128 E-score
CCTAGATC	0.228 ± 0.0313 E-score
AAGTATCT	0.266 ± 0.102 E-score
ACCGATGA	0.17 ± 0.0208 E-score
ATAGTAGC	0.187 ± 0.0294 E-score
AATACCAG	0.306 ± 0.0188 E-score
ATGGTATC	0.469 ± 0.00713 E-score
CCATACCC	0.274 ± 0.0803 E-score
CCTATCAA	0.288 ± 0.0228 E-score
GCTGTATA	0.232 ± 0.0591 E-score
AGCGGTAT	0.3428 ± 0.000445 E-score
ATACATCC	0.365 ± 0.0231 E-score
GAACGATA	0.383 ± 0.0174 E-score
GATACGAC	0.382 ± 0.0127 E-score
CACGGATC	0.405 ± 0.0341 E-score
CGGATCAG	0.443 ± 0.0116 E-score
CGGGATGA	0.159 ± 0.0157 E-score
ACACCAGC	0.211 ± 0.0357 E-score
ATCCGTAG	0.225 ± 0.00492 E-score

Sequence	binding signal
AAGATATG	0.303 ± 0.0441 E-score
ATACACAT	0.289 ± 0.00303 E-score
ATATCGAA	0.393 ± 0.0367 E-score
ATACTGCA	0.242 ± 0.0213 E-score
ATCAACCC	0.3364 ± 0.0021 E-score
CGTATCTA	0.349 ± 0.0276 E-score
GAATATCC	0.276 ± 0.0527 E-score
AACCATAT	0.303 ± 0.013 E-score
AATATTCC	0.251 ± 0.0499 E-score
ATCAAGTA	0.234 ± 0.0311 E-score
CTACGATC	0.233 ± 0.0113 E-score
TATAAATA	0.16 ± 0.095 E-score
CGGTGTGA	0.204 ± 0.0905 E-score
TATCGCGA	0.395 ± 0.0175 E-score
AGTAGATA	0.334 ± 0.0532 E-score
GATACAAA	0.252 ± 0.0232 E-score
GATCTGCC	0.334 ± 0.00569 E-score
ATCATTGA	0.2801 ± 0.000297 E-score
ATCACGGA	0.288 ± 0.0444 E-score
CCGCTATC	0.304 ± 0.0394 E-score
AGCGATAC	0.453 ± 0.01 E-score
ATACTACC	0.23 ± 0.0327 E-score
ACACCTAT	0.26 ± 0.021 E-score
CAATACGA	0.207 ± 0.026 E-score

— publication PMC10668032, “Altered binding affinity of SIX1-Q177R correlates with enhanced WNT5A and WNT pathway effector expression in Wilms tumor”
